In PubChem BioAssay:
Active and inactive are the calls of the source.

Tests used:
[1] = E. coli DRC41 culture turbidity changes, primary screen, E. coli filamentation inducer project, strain DRC41, OD650, 48 h (AID 1152);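 further: E. coli MC1000 strain DRC41 lacking acrAB efflux pump and sulA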; settings: E. coli DRC41 (acrAB sulA), higher = more signal, called active from +8 up or from −8 down
[2] = small-molecule binders of probe aLefty1, primary screen, biochemical, small-molecule microarray, 635/667 nm fluorescence (AID 1153); settings: higher = more signal;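 further: score merges spot fluorescence with signal-to-noise ratio from the scanned slide images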
[3] = PSAC antagonists in infected red cells, primary screen, cell-based, P. falciparum Indochina, OD700, 1 h (AID 1154); settings: P. falciparum Indochina infected RBC osmotic lysis, higher = more signal, called active from +8 up or from −8 down
[4] = PSAC antagonists in infected red cells, primary screen, cell-based, P. falciparum Indochina, OD700, 2 h (AID 1155);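 further: lysis reports solute entry through the parasite surface anion channel PSAC; channel blockers reduce lysis of infected cells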; settings: P. falciparum Indochina infected erythrocytes, osmotic lysis OD700; higher = more signal, called active from +8 up or from −8 down
[5] = osmotic lysis modulators in infected erythrocytes, primary screen, PSAC antagonist project, cell-based, P. falciparum Indochina, OD700, 3 h (AID 1156); settings: higher = more signal, called active from +8 up or from −8 down
[6] = PSAC antagonists in infected red cells, primary screen, cell-based, P. falciparum Indochina, OD700, 18 h (AID 1157); settings: P. falciparum Indochina infected erythrocytes, osmotic lysis OD700, 18 h; higher = more signal, called active from +8 up or from −8 down
[7] = modulators of S6 phosphorylation in cells, primary screen, cell-based, A549, cytoblot, luminescence, serum-stimulated (AID 1158); settings: A549 phospho-S6 cytoblot, 5 h, higher = more signal;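 further: serum-stimulated A549 lung adenocarcinoma cells; signal is phosphorylated S6 detected by cytoblot immunostaining with HRP secondary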
[8] = target: NADPH oxidase 2 (Homo sapiens) (UniProt P04839); assay: NOX2-dependent H2O2 signal modulators, primary screen, NOX inhibitor project, cell-based, HEK293-NOX2, PMA-stimulated, Amplex Red fluorescence (AID 1159); settings: 45 min, higher = more signal, called active from +8 up or from −8 down; further: test concentration not given here
[9] = target: NADPH oxidase 4 (Homo sapiens) (UniProt Q9NPH5); assay: NOX4-dependent H2O2 signal modulators, primary screen, NOX inhibitor project, cell-based, HEK293-NOX4, tetracycline-induced, Amplex Red fluorescence (AID 1160); settings: 45 min, higher = more signal, called active from +8 up or from −8 down
[10] = target: NADPH oxidase 5 (Homo sapiens) (UniProt Q96PH1); assay: NOX5-dependent H2O2 signal modulators, primary screen, NOX inhibitor project, cell-based, HEK293-NOX5, Amplex Red fluorescence (AID 1161); settings: HEK293-NOX5, ionomycin, 45 min, higher = more signal
Sequence of NADPH oxidase 5 (Homo sapiens) (Q96PH1 whole entry, looked up): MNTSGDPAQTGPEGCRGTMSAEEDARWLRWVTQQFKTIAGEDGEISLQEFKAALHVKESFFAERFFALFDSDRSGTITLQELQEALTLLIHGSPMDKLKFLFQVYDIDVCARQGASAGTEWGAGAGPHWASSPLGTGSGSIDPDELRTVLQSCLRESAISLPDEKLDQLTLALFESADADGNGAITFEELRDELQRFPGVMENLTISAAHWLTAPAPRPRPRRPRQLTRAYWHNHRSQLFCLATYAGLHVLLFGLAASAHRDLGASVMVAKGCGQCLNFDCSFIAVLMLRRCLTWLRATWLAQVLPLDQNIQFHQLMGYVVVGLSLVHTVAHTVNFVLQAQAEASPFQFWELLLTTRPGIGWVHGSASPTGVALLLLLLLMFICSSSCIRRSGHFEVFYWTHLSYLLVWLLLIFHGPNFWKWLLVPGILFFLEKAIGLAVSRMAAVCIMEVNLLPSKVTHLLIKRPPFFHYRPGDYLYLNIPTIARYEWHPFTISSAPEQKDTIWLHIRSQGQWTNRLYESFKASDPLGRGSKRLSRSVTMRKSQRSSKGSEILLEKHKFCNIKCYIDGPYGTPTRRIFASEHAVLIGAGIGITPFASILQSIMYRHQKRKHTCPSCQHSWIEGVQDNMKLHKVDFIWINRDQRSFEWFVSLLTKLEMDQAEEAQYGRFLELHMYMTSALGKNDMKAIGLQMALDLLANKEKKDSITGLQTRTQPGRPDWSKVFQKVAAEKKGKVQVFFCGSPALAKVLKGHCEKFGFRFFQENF

Sequence of NADPH oxidase 2 (Homo sapiens) (P04839 whole entry, looked up): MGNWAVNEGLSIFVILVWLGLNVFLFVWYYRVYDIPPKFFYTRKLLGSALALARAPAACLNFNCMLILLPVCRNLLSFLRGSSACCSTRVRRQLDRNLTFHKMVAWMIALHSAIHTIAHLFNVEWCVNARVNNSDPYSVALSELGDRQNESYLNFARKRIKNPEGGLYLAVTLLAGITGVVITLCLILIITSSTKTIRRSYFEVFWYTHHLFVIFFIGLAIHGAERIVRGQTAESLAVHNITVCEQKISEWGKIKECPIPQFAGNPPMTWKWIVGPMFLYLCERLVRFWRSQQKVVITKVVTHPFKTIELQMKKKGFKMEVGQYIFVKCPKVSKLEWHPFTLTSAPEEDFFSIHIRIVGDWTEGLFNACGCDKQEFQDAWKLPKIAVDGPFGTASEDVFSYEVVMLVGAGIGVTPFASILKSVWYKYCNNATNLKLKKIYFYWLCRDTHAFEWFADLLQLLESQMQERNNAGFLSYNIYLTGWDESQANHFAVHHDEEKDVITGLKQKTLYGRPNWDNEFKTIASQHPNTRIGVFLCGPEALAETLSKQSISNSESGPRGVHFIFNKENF
Sequence of NADPH oxidase 4 (Homo sapiens) (Q9NPH5 whole entry, looked up): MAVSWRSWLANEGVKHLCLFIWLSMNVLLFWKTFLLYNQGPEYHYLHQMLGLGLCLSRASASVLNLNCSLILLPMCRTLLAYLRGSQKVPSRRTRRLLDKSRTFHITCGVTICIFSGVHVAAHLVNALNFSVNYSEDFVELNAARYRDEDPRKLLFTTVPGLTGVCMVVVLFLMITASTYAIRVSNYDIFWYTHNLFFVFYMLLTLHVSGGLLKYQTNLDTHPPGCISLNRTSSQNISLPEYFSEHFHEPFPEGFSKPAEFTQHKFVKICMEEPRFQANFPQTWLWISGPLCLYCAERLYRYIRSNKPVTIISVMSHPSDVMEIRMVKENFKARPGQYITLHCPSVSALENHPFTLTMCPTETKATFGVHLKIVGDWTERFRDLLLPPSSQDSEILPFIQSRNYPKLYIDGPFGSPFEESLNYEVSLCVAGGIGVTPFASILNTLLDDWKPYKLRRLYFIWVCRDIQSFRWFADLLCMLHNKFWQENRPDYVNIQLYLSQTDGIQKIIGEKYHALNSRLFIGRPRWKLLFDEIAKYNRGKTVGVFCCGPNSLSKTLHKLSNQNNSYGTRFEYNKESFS

Structure (SMILES)	z-score [1]	composite z-score [2]	z-score [3]	z-score [4]	z-score [5]	z-score [6]	z-score [7]	z-score [8]	z-score [9]	z-score [10]
Cc1ccccc1C(O)C1C=CC2C(=O)N(C)C(=O)C2N1N(c1ccccc1)c1ccccc1 (stereo not given)	-0.402 (inactive)	0.998	3.21 (inactive)	1.71 (inactive)	0.625 (inactive)	1.25 (inactive)	-0.877	0.888 (inactive)	0.0569 (inactive)	-0.125
O=C1N(Cc2ccccc2)c2ccccc2[C@@H]2OC(c3ccc(OCCCO)cc3)=N[C@]12Cc1ccccc1	0.65 (inactive)	-0.0896	29.4 (active)	26.1 (active)	4.66 (inactive)	2.38 (inactive)	0.724	-1.08 (inactive)	-0.653 (inactive)	-2.11
COc1ccccc1CN1C(=O)c2ccccc2[C@@]2(Cc3ccccc3N(CC(F)(F)F)C2=O)[C@@H]1c1ccc(CO)cc1	0.254 (inactive)	0.0623	0.252 (inactive)	0.633 (inactive)	-1.9 (inactive)	0.206 (inactive)	-0.309	-0.802 (inactive)	-0.565 (inactive)	-0.154
CC(c1ccccc1)C(O)C1C=CC2C(=O)N(c3ccccc3)C(=O)C2N1Nc1ccc([N+](=O)[O-])cc1 (stereo not given)	0.179 (inactive)	0.175	20.8 (active)	5.25 (inactive)	0.283 (inactive)	1.61 (inactive)	-0.438	-0.7 (inactive)	-1.18 (inactive)	-1.38
O=C1OCC=C[C@H]2OC34C=CCN(c5ccc(Cl)cc5)C(=O)[C@H]3N(CCO)C(=O)[C@@H]4[C@@H]12 (stereo not given in full)	-0.367 (inactive)	-0.147	0.506 (inactive)	0.0971 (inactive)	0.111 (inactive)	0.403 (inactive)	-0.677	1.12 (inactive)	0.908 (inactive)	1.31
[N-]=[N+]=NCc1ccccc1C[C@@]1(C(=O)N2CCCCC2)N=C(c2ccc(OCCCO)cc2)O[C@@H]1c1ccccc1	-0.184 (inactive)	0.0323	25.2 (active)	14.3 (active)	2.13 (inactive)	2.51 (inactive)	0.893	-2.02 (inactive)	-0.495 (inactive)	-1.49
C=CCOC(=O)[C@H]1[C@@H]2C(=O)O[C@@H](c3ccccc3)[C@@H](c3ccccc3)N2[C@@H](c2ccc(OCCOC(=O)[C@@H]3C[C@@H]4C(=O)N[C@@H](CCCCNC(C)=O)C(=O)N4[C@@H]3c3ccc(O)cc3)cc2)[C@]12C(=O)Nc1ccc(I)cc12	-0.465 (inactive)	0.471	1.33 (inactive)	1.52 (inactive)	3.07 (inactive)	0.964 (inactive)	-0.621	1.08 (inactive)	0.351 (inactive)	2.35
COC(=O)[C@@]1(Cc2ccc(OC)cc2)[C@H]2c3cc(C(=O)N4CCCC4)n(Cc4c(-c5ccccc5)noc4C)c3C[C@H]2CN1C(=O)c1ccccc1	-0.615 (inactive)	0.956	5.34 (inactive)	1.25 (inactive)	-0.749 (inactive)	1.5 (inactive)	0.406	0.428 (inactive)	0.486 (inactive)	2.59
O=C(NCC(F)(F)F)[C@@H]1c2ccccc2C(=O)N(Cc2ccccc2C(F)(F)F)[C@H]1c1ccc(CO)cc1	0.142 (inactive)	-0.0164	1.45 (inactive)	0.478 (inactive)	0.239 (inactive)	0.109 (inactive)	-0.537	0.536 (inactive)	0.0258 (inactive)	-0.284
COC(=O)c1c2oc(c1C(=O)OC)C(=O)N(C)Cc1cn(nn1)C[C@H](Cc1ccccc1)NC(=O)N[C@H](CO)CC2	-0.878 (inactive)	-0.0954	0.965 (inactive)	0.308 (inactive)	-0.119 (inactive)	0.728 (inactive)	-0.638	0.0368 (inactive)	0.338 (inactive)	0.282
C=CCOC(=O)[C@H]1[C@@H]2C(=O)O[C@@H](c3ccccc3)[C@@H](c3ccccc3)N2[C@@H](c2ccc(OCCOC(=O)[C@@H]3C[C@@H]4C(=O)N[C@@H](CCCCN(C)C)C(=O)N4[C@@H]3c3ccc(O)cc3)cc2)[C@]12C(=O)Nc1ccccc12	-1.53 (inactive)	-0.0873	0.0625 (inactive)	0.249 (inactive)	3.35 (inactive)	0.251 (inactive)	-0.444	2.51 (inactive)	0.874 (inactive)	0.391
O=C1N(Cc2ccccc2)Cc2ccccc2[C@@H]2OC(c3ccc(OCCCO)cc3)=N[C@]12CCS(=O)(=O)c1ccccc1	-0.715 (inactive)	0.547	21.2 (active)	4.09 (inactive)	2.99 (inactive)	0.492 (inactive)	0.0549	-0.146 (inactive)	1.23 (inactive)	1.03
O=C1OCC=C[C@H]2OC34C=CCN(Cc5ccccc5)C(=O)[C@H]3N(CCCCCCO)C(=O)[C@@H]4[C@@H]12 (stereo not given in full)	2.56 (inactive)	-0.152	0.987 (inactive)	-0.567 (inactive)	-0.368 (inactive)	-0.924 (inactive)	1.02	1.22 (inactive)	-0.272 (inactive)	1.87
COC(=O)[C@@]1(Cc2ccc(F)cc2)[C@H]2c3cc(C(=O)N4CCCC4)n(CCc4ccc(O)c(O)c4)c3C[C@H]2CN1C(=O)c1ccccc1	-1.04 (inactive)	1.09	2.9 (inactive)	0.5 (inactive)	0.718 (inactive)	0.936 (inactive)	-0.243	-4.14 (inactive)	-7.52 (inactive)	-6.63
[N-]=[N+]=NCc1ccccc1C[C@@]1(C(=O)NCc2ccccc2)N=C(c2ccc(OCCCO)cc2)O[C@@H]1c1ccccc1N=[N+]=[N-]	-0.0632 (inactive)	-0.221	32.6 (active)	33.3 (active)	2.4 (inactive)	3.61 (inactive)	0.108	0.0504 (inactive)	-0.437 (inactive)	-1.22
Cn1cccc1C(O)C1C=CC2C(=O)NC(=O)C2N1Nc1ccc(Cl)cc1Cl (stereo not given)	-3.18 (inactive)	0.0981	2.16 (inactive)	1.35 (inactive)	0.304 (inactive)	1.07 (inactive)	-1.42	-0.663 (inactive)	-3.85 (inactive)	-2.71
C=CCN1C(=O)[C@@]2(O[C@@H](CCn3cc([C@H](O)c4ccccc4)nn3)[C@H]([Si](C)(C)c3ccc(OC)cc3)[C@H]2C)c2cc(N3CCC3=O)ccc21	0.359 (inactive)	-0.189	14.4 (active)	1.98 (inactive)	0.292 (inactive)	1.01 (inactive)	-0.266	0.631 (inactive)	-0.498 (inactive)	0.0158
NC(=O)NCC#Cc1ccc2c(c1)[C@]1(C(=O)N2)[C@H](C(=O)NC[C@H](O)c2ccccc2)[C@H]2C(=O)O[C@H](c3ccccc3)[C@H](c3ccccc3)N2[C@@H]1c1ccc(OCCO)cc1	0.851 (inactive)	0.157	4.47 (inactive)	1.72 (inactive)	1.55 (inactive)	0.49 (inactive)	0.0785	1.59 (inactive)	0.849 (inactive)	0.737
COc1ccc([Si](C)(C)[C@@H]2[C@@H](CC(=O)N(CCO)Cc3ccccc3)O[C@]3(C(=O)N(Cc4cccc(N5C(=O)c6cccc7cccc5c67)c4)c4ccccc43)[C@H]2C)cc1	2.02 (inactive)	0.287	4.59 (inactive)	0.343 (inactive)	-0.667 (inactive)	-0.526 (inactive)	1.92	1.09 (inactive)	1.09 (inactive)	3
COc1ccc([Si](C)(C)[C@H]2[C@H](CC(=O)N(CCO)Cc3ccccc3)O[C@@]3(C(=O)N(Cc4cccc(N5CCOC5=O)c4)c4ccccc43)[C@@H]2C)cc1	0.359 (inactive)	0.114	12.9 (active)	2.72 (inactive)	1.68 (inactive)	1.31 (inactive)	0.315	0.681 (inactive)	0.7 (inactive)	2.48
COc1ccc(-c2nc(-c3ccccc3)c3c(c2C)CO[Si]3(C(C)C)C(C)C)cn1	-1.41 (inactive)	0.0816	0.574 (inactive)	-0.0994 (inactive)	-0.566 (inactive)	-0.278 (inactive)	-0.0095	-0.783 (inactive)	0.386 (inactive)	-1.54
COCCOC(=O)N1C(=O)[C@@]2(c3cc(C#CCCO)ccc31)[C@H](c1ccccc1OCCO)N1[C@H](c3ccccc3)[C@H](c3ccccc3)OC(=O)[C@H]1[C@@H]2C(=O)Nc1nc2ccccc2s1	-0.395 (inactive)	0.241	13.1 (active)	3.36 (inactive)	0.621 (inactive)	1.66 (inactive)	-0.202	1.18 (inactive)	0.781 (inactive)	1.53
O=C1NC(=O)C2C1C=CC(C(O)c1c(F)cccc1Cl)N2Nc1ccc(Cl)cc1Cl (stereo not given)	-3.86 (inactive)	0.501	3.9 (inactive)	0.914 (inactive)	-0.87 (inactive)	1.17 (inactive)	-1.27	0.295 (inactive)	-5.4 (inactive)	-2.57
CN(C)c1ccc(C(O)C2C=CC3C(=O)N(c4ccccc4)C(=O)C3N2Nc2ccc([N+](=O)[O-])cc2)cc1 (stereo not given)	-1.16 (inactive)	0.388	4.9 (inactive)	1.16 (inactive)	1.69 (inactive)	0.73 (inactive)	-0.503	-1.95 (inactive)	-4.56 (inactive)	-4.69
COCCOC(=O)N1C(=O)[C@@]2(c3cc(C#CC4=CCCCC4)ccc31)[C@H](c1ccc(O)cc1)N1[C@H](c3ccccc3)[C@H](c3ccccc3)OC(=O)[C@H]1[C@@H]2C(=O)N1CCN(c2ncccn2)CC1	-0.202 (inactive)	-0.183	-0.0088 (inactive)	0.18 (inactive)	0.299 (inactive)	0.0164 (inactive)	-0.229	0.347 (inactive)	-0.0204 (inactive)	0.715
